# Test results: PubChem BioAssay
# Calls of active or inactive are those of the source.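 The calls were made as follows, unless noted: active = inhibition at or above 50% at 10 µM; inactive = inhibition below 50%.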
# What was measured:
# [1] = inhibitors of TNFa-induced NFkB p65 translocation, primary screen, imaging, HUVEC, MLSMR starter and 10KST1 sets (AID 438;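 active = inhibition above 20% together with a positive visual image hit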;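 also: compound added about 3h40 before a 20 min TNFalpha stimulation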;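 as to inhibition: signal is the nuclear over cytoplasmic p65 intensity ratio per well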); settings: HUVEC TNFa-induced p65 nuclear translocation; cell count: measured here: nuclei count (cytotoxicity indicator), at 2.08 µM; inhibition: at 2 µM, stronger effect = higher value, 0% TNFa-plus-vehicle, 100% no-TNFa wells
# [2] = inhibitors of mutant huntingtin aggregation, primary screen, imaging, exon1htt(103Q)mCFP cells, high-content imaging (AID 483;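 active = visual image review flags a hit and inhibition of aggregation exceeds 20%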;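 also: compound exposure lasted 3 days before fixation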;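 as to nuclei count: percent of the per-plate median nuclei count of sample wells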); settings: exon1htt(103Q)mCFP cell line, aggregate imaging, at 2 µM; inhibition of aggregation: stronger effect = higher value; nuclei count: measured here: cell count, toxicity
# [3] = biological target: Voltage-gated potassium channel subunit beta-2 (Rattus norvegicus) (UniProt P62483); assay: KvBeta enzyme negative modulators, primary screen, biochemical, NADPH fluorescence (AID 622;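 active = fluorescence slope higher than the sample average by over 3 SD, cut at about -0.22 in these data, passing the limit was not always enough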;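 also: slope of raw intensity against log time taken from 70 to 1610 s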); settings: recombinant KvBeta, 4-cyanobenzaldehyde reduction, at 10 µM, stronger effect = higher value
# Sequence of Voltage-gated potassium channel subunit beta-2 (Rattus norvegicus) (P62483 whole entry, looked up): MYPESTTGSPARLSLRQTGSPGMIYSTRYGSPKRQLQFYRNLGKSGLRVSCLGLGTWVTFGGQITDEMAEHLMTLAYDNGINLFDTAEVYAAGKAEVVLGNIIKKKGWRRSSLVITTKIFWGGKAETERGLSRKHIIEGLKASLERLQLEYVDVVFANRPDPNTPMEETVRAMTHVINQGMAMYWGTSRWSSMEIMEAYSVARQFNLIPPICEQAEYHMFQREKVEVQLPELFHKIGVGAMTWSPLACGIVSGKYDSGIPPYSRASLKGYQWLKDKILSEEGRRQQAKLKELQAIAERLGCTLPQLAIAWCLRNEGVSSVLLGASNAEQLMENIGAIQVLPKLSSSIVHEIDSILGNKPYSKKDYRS
# [4] = biological target: Voltage-gated potassium channel subunit beta-2 (Rattus norvegicus) (UniProt P62483); assay: KvBeta positive modulators, primary screen, biochemical, NADPH fluorescence (AID 623;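 active = NADPH fluorescence slope more negative than the mean of all samples by about 3 SD, 99.7% confidence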;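 also: fluorescence intensity change per second fitted from 20 to 320 s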); settings: Recombinant KvBeta, NADPH fluorescence decrease slope, 10 min; at 10 µM; stronger effect = lower value
# [5] = biological target: Alpha-2C adrenergic receptor (Homo sapiens) (UniProt P18825); assay: modulators of alpha2C/GIRK thallium flux, primary screen, cell-based, HEK293 alpha2C/GIRK1/2 (AID 624;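 active = fluorescence slope after compound addition differing from the mean of all screened samples at 99.7% confidence, in either direction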;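 also: slope of fluorescence ratio to pre-addition baseline per second over 15 to 24 s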); settings: thallium flux BTC fluorescence, at 10 µM, actives lie on both sides
# Sequence of Alpha-2C adrenergic receptor (Homo sapiens) (P18825 whole entry, looked up): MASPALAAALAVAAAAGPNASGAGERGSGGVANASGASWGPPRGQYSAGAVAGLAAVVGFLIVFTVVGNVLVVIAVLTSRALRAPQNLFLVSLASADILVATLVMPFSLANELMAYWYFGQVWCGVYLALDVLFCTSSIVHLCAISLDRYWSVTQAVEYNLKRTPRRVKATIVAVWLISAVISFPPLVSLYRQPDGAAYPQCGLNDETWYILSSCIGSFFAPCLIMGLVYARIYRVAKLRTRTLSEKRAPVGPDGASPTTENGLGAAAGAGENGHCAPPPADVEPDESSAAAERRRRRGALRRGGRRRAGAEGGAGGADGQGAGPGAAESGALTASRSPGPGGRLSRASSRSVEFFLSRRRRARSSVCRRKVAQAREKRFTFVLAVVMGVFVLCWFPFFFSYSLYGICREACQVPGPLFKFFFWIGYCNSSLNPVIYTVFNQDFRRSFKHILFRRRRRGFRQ
# [6] = inhibitors of larval lipid processing in zebrafish, primary screen, whole organism, PED6 fluorescence, gall bladder and intestine (AID 686;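 active = a full or partial loss of lipid-probe fluorescence in the fish gall bladder, intestine or both, judged by eye; inactive = no fluorescence loss, or compound toxic to the fish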;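 also: larvae 5 to 7 days old with five fish per well; signal comes from phospholipase A2 cleavage of quenched PED6 carried via bile; overnight exposure to compound and PED6 before scoring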); settings: Zebrafish larvae PED6 lipid processing, fluorescence scoring; screened at 20 µM (by protocol)
# [7] = inhibitors of Sendai virus-induced IRF3 signaling, primary screen, TLR/RLR signaling modifier project, cell-based, Sendai virus stimulus, luciferase, 10K MLSCN set (AID 602276); settings: HEK293 RL24 IRF3 luciferase reporter, at 10 µM, stronger effect = higher value;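 also: firefly luciferase from ISG56 promoter only with Renilla not read in this screen; 0% = Sendai virus plus DMSO and 100% = medium plus DMSO without virus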
# [8] = inhibitors of poly I:C-induced TLR3 signaling, primary screen, cell-based, poly I:C stimulus, luciferase, 10K MLSCN set (AID 602277;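 active = inhibition of the reporter signal at or above 50%; inactive = inhibition below 50%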); settings: HEK293-TLR3 RL24 IRF3 luciferase reporter, at 10 µM, stronger effect = higher value
# [9] = inhibitors of E-selectin induction by TNFa, primary screen, imaging, HUVEC, immunofluorescence, MLSMR starter and 10KST1 sets (AID 487;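 active = visually confirmed hit in the image check and inhibition above 20%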;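 as to inhibition: signal is fraction of cell area covered by stained E-selectin grains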;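 as to nuclei count: 100% = median nuclei count of all wells on the same plate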); settings: HUVEC TNFalpha-induced E-selectin immunofluorescence imaging, at 2 µM; inhibition: stronger effect = higher value; nuclei count: measured here: cell number, toxicity
# [10] = biological target: Muscarinic acetylcholine receptor M4 (Homo sapiens) (UniProt P08173); assay: compounds altering M4/GIRK thallium flux, either direction, primary screen, M4 allosteric agonist project, cell-based, HEK293 M4/GIRK, BTC-AM (AID 625;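 active = fluorescence slope after compound addition differing from the mean of all tested samples at 99.7% confidence, mostly higher but some lower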;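 also: thallium influx through GIRK channels coupled to M4 in HEK293 cells with BTC-AM dye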); settings: at 10 µM, actives lie on both sides
# Sequence of Muscarinic acetylcholine receptor M4 (Homo sapiens) (P08173 whole entry, looked up): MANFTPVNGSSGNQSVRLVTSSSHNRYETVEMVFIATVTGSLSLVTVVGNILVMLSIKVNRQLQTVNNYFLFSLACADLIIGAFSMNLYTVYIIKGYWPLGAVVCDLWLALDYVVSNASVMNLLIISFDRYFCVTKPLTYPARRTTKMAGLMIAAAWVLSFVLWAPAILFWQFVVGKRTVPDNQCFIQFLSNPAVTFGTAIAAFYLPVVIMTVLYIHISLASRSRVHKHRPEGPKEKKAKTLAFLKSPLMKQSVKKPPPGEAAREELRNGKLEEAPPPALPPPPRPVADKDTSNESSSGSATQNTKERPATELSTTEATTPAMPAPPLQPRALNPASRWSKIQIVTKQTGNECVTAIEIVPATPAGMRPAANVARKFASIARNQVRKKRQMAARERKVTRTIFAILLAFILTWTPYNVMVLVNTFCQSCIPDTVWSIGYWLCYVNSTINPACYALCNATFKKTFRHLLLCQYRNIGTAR
# [11] = DUSP6 inhibitors restoring Erk phosphorylation by chemical complementation, primary imaging in DUSP6-transfected HeLa (AID 609;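 active = compounds giving at least 50% inhibition in the cell-based MKP-3 phosphatase rescue imaging test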;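 as to inhibition: phospho-Erk level distribution per well compared with pooled transfected vehicle control wells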); settings: HeLa MKP-3 transfected, phospho-Erk imaging KS statistic, at 10 µM, cells stimulated with TPA for 15 min
# [12] = biological target: Dual specificity protein phosphatase 6 (Homo sapiens) (UniProt Q16828); assay: as above; settings: HeLa MKP-3 transfected, phospho-Erk imaging KS statistic; at 10 µM; stronger effect = higher value; cells stimulated with TPA for 15 min
# Sequence of Dual specificity protein phosphatase 6 (Homo sapiens) (Q16828 whole entry, looked up): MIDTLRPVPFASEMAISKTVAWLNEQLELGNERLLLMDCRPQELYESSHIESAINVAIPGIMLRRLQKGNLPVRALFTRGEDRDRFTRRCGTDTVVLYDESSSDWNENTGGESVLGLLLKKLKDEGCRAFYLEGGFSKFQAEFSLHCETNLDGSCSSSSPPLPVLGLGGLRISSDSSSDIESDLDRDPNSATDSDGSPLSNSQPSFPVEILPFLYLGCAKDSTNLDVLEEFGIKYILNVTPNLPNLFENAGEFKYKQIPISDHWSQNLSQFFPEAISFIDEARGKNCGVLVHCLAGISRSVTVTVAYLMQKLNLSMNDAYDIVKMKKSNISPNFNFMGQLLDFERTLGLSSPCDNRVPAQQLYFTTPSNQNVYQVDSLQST
# [13] = measured here: cell density z-score
# [14] = measured here: nuclear c-Myc green intensity z-score
# [15] = measured here: nuclear pErk red intensity z-score, stronger effect = higher value
smiles,measurement,setting,value
CC(C)C12CN3CC(C(C)C)(CN(C1)C3c1ccc3c(c1)OCO3)C2=O (stereo unspecified),cell count,[1],412
same,inhibition,[1],10.8% (inactive)
same,inhibition of aggregation,[2],-9.1% (inactive)
same,nuclei count,[2],98.4%
same,fluorescence slope,[3],-0.304 (inactive)
same,NADPH fluorescence slope,[4],-1e-05 (inactive)
same,slope,[5],0.00697 (inactive)
same,outcome,[6],inactive
same,inhibition,[7],11.3% (inactive)
same,inhibition,[8],20.8% (inactive)
COc1cccc(-c2cc3nc4c(c(N5CCC6(CC5)OCCO6)n3n2)CCCC4)c1,cell count,[1],479
same,inhibition,[1],10.2% (inactive)
same,inhibition of aggregation,[2],18.9% (inactive)
same,nuclei count,[2],98.9%
same,nuclei count,[9],149%
same,fluorescence slope,[3],-0.401 (inactive)
same,NADPH fluorescence slope,[4],2.4e-05 (inactive)
same,fluorescence slope,[10],0.00624 (inactive)
same,inhibition,[7],-10.9% (inactive)
same,inhibition,[8],-32.3% (inactive)
CCOc1ccccc1NC(=O)N1CCCC1C(=O)Nc1nnc(CC)s1 (stereo unspecified),cell count,[1],599
same,inhibition,[1],-0.7% (inactive)
same,inhibition of aggregation,[2],-35.9% (inactive)
same,nuclei count,[2],63.6%
same,inhibition,[9],-86% (inactive)
same,nuclei count,[9],98.7%
same,fluorescence slope,[3],-0.296 (inactive)
same,NADPH fluorescence slope,[4],-3.1e-05 (inactive)
same,fluorescence slope,[10],0.00525 (inactive)
same,inhibition,[7],1.66% (inactive)
same,inhibition,[8],12.7% (inactive)
COc1ccc2cc([C@H](C)C(=O)O)ccc2c1,cell count,[1],649
same,inhibition,[1],-0.4% (inactive)
same,inhibition,[9],-51.6% (inactive)
same,nuclei count,[9],120%
same,z-score,[11]; [13],-0.246
same,z-score,[11]; [14],0.258
same,z-score,[11]; [15],0.308
same,inhibition,[12],5.42% (inactive)
same,fluorescence slope,[3],-0.491 (inactive)
same,NADPH fluorescence slope,[4],-6.7e-05 (inactive)
same,slope,[5],0.00486 (inactive)
same,inhibition,[7],13.2% (inactive)
same,inhibition,[8],30.5% (inactive)
COC(=O)c1c(C(=O)OC)n(CCCN)c2ccc(C)cc12,cell count,[1],434
same,inhibition,[1],10.9% (inactive)
same,inhibition of aggregation,[2],1.8% (inactive)
same,nuclei count,[2],100%
same,nuclei count,[9],152%
same,fluorescence slope,[3],-0.495 (inactive)
same,NADPH fluorescence slope,[4],-7.5e-06 (inactive)
same,fluorescence slope,[10],0.00606 (inactive)
same,inhibition,[7],20.6% (inactive)
same,inhibition,[8],34% (inactive)
c1cnn(-c2cc(N3CCOCC3)ncn2)c1,cell count,[1],301
same,inhibition,[1],-5% (inactive)
same,inhibition of aggregation,[2],20.4% (inactive)
same,nuclei count,[2],85.2%
same,inhibition,[9],2.8% (inactive)
same,nuclei count,[9],101%
same,fluorescence slope,[3],-0.5 (inactive)
same,NADPH fluorescence slope,[4],7.1e-05 (inactive)
same,fluorescence slope,[10],0.0047 (inactive)
same,inhibition,[7],-15.2% (inactive)
same,inhibition,[8],-21.2% (inactive)
CCN(C(=O)CN1CCN(c2ccccc2OC)CC1)c1c(N)n(Cc2ccccc2)c(=O)[nH]c1=O,cell count,[1],471
same,inhibition,[1],1.1% (inactive)
same,inhibition of aggregation,[2],-18.1% (inactive)
same,nuclei count,[2],63.9%
same,inhibition,[9],-52.2% (inactive)
same,nuclei count,[9],102%
same,fluorescence slope,[3],-0.424 (inactive)
same,NADPH fluorescence slope,[4],-0.000102 (inactive)
same,fluorescence slope,[10],0.00639 (inactive)
same,inhibition,[7],9.1% (inactive)
same,inhibition,[8],25.4% (inactive)
O=C(Nc1ccc2c(c1)OCO2)C1CCCN1C(=O)Nc1ccccc1F (stereo unspecified),cell count,[1],432
same,inhibition,[1],9% (inactive)
same,inhibition of aggregation,[2],-11.8% (inactive)
same,nuclei count,[2],98.2%
same,nuclei count,[9],135%
same,fluorescence slope,[3],-0.418 (inactive)
same,NADPH fluorescence slope,[4],3.8e-05 (inactive)
same,fluorescence slope,[10],0.0058 (inactive)
same,inhibition,[7],16.1% (inactive)
same,inhibition,[8],24.2% (inactive)
COc1ccc(OCc2nc(N)nc(Nc3cccc(C)c3C)n2)cc1,cell count,[1],369
same,inhibition,[1],3.3% (inactive)
same,inhibition of aggregation,[2],-10.8% (inactive)
same,nuclei count,[2],102%
same,fluorescence slope,[3],-0.446 (inactive)
same,NADPH fluorescence slope,[4],-1e-06 (inactive)
same,slope,[5],0.00333 (inactive)
same,inhibition,[7],4.49% (inactive)
same,inhibition,[8],29% (inactive)
CCCCc1oc2ccccc2c1C(=O)c1cc(I)c(OCCN(CC)CC)c(I)c1,cell count,[1],651
same,inhibition,[1],-9% (inactive)
same,inhibition,[9],-235% (inactive)
same,nuclei count,[9],136%
same,z-score,[11]; [13],0.542
same,z-score,[11]; [14],-0.674
same,z-score,[11]; [15],0.954
same,inhibition,[12],5.42% (inactive)
same,fluorescence slope,[3],-0.467 (inactive)
same,NADPH fluorescence slope,[4],-4.3e-05 (inactive)
same,slope,[5],0.00817 (inactive)
same,inhibition,[7],9.88% (inactive)
same,inhibition,[8],43.5% (inactive)
CCc1ccccc1N=C1SCC(=O)N1C,cell count,[1],368
same,inhibition,[1],-8.5% (inactive)
same,inhibition of aggregation,[2],19.1% (inactive)
same,nuclei count,[2],69.3%
same,inhibition,[9],-50.2% (inactive)
same,nuclei count,[9],111%
same,fluorescence slope,[3],-0.412 (inactive)
same,NADPH fluorescence slope,[4],7.8e-05 (inactive)
same,fluorescence slope,[10],0.00583 (inactive)
same,inhibition,[7],6.15% (inactive)
same,inhibition,[8],13.2% (inactive)
CCn1cc(C(=O)NCC2COc3ccccc3O2)c2cc(OC)c(OC)cc2c1=O (stereo unspecified),cell count,[1],481
same,inhibition,[1],-29.9% (inactive)
same,inhibition of aggregation,[2],-6.2% (inactive)
same,nuclei count,[2],101%
same,inhibition,[9],-124% (inactive)
same,nuclei count,[9],116%
same,fluorescence slope,[3],-0.481 (inactive)
same,NADPH fluorescence slope,[4],-6.7e-05 (inactive)
same,fluorescence slope,[10],0.00554 (inactive)
same,inhibition,[7],11.8% (inactive)
same,inhibition,[8],-1.62% (inactive)
Cc1ccnc(NC(=O)CCC(=O)N(CC(=O)NC2CCCCC2)c2cccc(C)c2C)c1,cell count,[1],426
same,inhibition,[1],4.4% (inactive)
same,inhibition of aggregation,[2],-2.4% (inactive)
same,nuclei count,[2],103%
same,inhibition,[9],28.9% (inactive)
same,nuclei count,[9],125%
same,fluorescence slope,[3],-0.626 (inactive)
same,NADPH fluorescence slope,[4],3.3e-05 (inactive)
same,fluorescence slope,[10],0.00484 (inactive)
same,inhibition,[7],13.1% (inactive)
same,inhibition,[8],18.7% (inactive)
